According to the supplement of paper PMC11732987, “Enantioselective OTUD7B fragment discovery through chemoproteomics screening and high-throughput optimisation” (Communications Chemistry, 2025):

Legend:
Test in all cases: log2 ratio of Biotin-Ahx-Ub-VS probe labelling (fragment/DMSO); higher = less target engagement (more negative = stronger competition), active = hit call of the paper (q ≤ 0.05, log2 ratio ≤ -1)
Details in all cases: compound concentration: 200 uM; treatment time: 3 h
USP34 = USP34 (UniProt Q70CQ2)
How it was run: (§1)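 HEK293T lysate in Tris/CHAPS/IGEPAL buffer with protease inhibitors (495 µg per sample) was given fragment at 200 µM or vehicle for 3 h, in triplicate. It then received Biotin-Ahx-Ub-VS at 0.5 µM final for 1 h. Labelled DUBs were NeutrAvidin-enriched, digested with LysC and trypsin, and run by diaPASEF LC-MS/MS. Values are average log2 fragment/vehicle ratios by unpaired t-test on global-median-normalised Spectronaut quantities of proteins with ≥2 unique peptides.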

USP36 = biological target: T1, USP36 (UniProt Q9P275)
T1 sequence (whole entry): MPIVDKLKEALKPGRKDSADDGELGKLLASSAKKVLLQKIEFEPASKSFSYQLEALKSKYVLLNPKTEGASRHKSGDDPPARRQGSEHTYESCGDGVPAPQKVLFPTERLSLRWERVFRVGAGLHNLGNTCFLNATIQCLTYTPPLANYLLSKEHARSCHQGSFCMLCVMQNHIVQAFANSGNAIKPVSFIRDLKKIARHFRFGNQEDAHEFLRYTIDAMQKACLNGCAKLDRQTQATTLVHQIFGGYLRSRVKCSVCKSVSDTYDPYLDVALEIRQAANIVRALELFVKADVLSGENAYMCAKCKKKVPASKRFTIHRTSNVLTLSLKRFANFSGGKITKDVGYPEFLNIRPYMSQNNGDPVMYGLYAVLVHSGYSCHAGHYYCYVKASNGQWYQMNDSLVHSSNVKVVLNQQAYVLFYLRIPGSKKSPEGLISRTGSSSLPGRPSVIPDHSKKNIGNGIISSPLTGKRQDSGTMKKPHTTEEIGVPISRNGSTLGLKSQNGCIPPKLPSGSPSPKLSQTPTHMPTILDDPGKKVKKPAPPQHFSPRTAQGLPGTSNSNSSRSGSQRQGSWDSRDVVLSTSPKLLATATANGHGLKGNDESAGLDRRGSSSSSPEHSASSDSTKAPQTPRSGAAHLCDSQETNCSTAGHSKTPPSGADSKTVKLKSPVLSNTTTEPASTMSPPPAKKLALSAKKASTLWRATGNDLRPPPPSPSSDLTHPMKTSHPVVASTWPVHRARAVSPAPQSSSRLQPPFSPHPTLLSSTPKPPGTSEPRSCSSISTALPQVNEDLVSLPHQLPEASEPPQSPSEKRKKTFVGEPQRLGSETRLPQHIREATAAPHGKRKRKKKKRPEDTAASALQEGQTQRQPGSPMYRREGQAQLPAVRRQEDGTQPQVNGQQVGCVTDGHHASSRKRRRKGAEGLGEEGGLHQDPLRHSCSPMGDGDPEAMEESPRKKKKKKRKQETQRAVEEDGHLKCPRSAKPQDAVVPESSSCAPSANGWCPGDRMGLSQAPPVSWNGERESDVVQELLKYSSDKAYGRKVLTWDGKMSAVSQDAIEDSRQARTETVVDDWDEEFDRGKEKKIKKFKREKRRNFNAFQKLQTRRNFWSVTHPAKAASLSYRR
How it was run: as §1

USP38 = biological target: T2, USP38 (UniProt Q8NB14)
T2 sequence (whole entry): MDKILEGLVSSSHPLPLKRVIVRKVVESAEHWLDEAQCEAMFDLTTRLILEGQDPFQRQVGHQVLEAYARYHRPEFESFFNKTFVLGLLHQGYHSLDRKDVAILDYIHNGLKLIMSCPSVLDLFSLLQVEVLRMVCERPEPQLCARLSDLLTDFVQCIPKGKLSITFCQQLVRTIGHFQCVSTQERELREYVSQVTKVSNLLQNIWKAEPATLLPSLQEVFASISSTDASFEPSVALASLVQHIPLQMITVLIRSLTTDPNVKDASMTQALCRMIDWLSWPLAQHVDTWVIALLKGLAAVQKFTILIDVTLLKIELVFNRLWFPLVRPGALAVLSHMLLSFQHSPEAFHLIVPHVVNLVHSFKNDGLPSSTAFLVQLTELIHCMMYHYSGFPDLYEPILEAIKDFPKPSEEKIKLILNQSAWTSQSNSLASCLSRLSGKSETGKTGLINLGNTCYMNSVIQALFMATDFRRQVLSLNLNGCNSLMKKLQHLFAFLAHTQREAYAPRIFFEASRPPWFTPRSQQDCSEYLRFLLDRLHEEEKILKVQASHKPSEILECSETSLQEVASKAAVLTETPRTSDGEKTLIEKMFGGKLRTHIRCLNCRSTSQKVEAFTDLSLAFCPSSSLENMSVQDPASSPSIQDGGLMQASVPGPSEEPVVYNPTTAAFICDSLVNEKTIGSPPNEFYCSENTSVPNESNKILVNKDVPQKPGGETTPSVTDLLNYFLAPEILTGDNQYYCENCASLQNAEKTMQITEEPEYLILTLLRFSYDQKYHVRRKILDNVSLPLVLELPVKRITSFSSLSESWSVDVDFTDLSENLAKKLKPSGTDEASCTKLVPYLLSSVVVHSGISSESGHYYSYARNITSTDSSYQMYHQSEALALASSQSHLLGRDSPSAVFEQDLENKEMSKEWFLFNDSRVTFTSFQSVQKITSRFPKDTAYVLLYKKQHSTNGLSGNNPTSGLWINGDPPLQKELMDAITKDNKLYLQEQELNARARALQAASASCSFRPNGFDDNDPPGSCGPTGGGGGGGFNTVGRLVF
How it was run: as §1

USP39 = biological target: T3, USP39 (UniProt Q53GS9)
T3 sequence (whole entry): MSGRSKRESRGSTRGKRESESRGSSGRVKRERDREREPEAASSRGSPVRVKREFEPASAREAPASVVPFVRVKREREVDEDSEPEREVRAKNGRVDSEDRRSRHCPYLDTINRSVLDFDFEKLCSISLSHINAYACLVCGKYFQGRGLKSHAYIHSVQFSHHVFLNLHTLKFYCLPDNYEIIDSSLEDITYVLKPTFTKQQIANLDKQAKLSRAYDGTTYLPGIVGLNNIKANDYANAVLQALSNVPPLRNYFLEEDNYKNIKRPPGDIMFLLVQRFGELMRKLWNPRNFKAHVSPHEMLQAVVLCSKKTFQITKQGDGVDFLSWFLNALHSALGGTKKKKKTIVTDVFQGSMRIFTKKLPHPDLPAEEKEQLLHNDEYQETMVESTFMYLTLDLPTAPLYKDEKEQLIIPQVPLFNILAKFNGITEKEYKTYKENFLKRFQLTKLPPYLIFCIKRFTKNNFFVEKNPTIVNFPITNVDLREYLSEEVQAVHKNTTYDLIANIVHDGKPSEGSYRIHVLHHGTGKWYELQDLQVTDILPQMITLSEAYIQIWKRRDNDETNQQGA
How it was run: as §1

USP4 = biological target: T4, USP4 (UniProt Q13107)
T4 sequence (whole entry): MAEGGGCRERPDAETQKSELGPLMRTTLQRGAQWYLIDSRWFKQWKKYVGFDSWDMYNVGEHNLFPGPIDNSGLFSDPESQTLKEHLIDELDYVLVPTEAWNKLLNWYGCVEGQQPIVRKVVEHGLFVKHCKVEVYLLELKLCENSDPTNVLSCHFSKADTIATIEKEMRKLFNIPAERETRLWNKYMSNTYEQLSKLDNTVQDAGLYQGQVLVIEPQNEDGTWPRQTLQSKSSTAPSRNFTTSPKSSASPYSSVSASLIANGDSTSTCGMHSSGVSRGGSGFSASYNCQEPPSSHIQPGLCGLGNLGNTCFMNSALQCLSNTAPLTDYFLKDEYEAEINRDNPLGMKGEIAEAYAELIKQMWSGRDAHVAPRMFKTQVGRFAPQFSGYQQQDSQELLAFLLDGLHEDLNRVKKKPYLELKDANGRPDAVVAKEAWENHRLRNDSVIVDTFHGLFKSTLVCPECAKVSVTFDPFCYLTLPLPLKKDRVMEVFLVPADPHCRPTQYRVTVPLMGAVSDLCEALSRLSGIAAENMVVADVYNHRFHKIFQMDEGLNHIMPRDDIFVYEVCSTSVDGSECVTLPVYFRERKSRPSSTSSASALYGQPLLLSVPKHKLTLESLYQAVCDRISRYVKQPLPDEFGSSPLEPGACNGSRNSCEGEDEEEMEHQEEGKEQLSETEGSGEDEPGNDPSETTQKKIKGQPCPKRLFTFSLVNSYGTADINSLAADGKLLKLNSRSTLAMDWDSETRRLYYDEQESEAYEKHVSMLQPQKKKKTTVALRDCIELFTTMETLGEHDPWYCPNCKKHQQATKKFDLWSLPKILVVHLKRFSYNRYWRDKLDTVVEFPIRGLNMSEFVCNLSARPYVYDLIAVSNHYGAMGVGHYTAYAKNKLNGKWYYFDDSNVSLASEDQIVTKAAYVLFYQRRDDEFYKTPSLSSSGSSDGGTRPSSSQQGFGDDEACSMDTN
How it was run: as §1

Measured: log2 ratio of Biotin-Ahx-Ub-VS probe labelling

Sequence of USP34 (Q70CQ2 whole entry, the tested form may be a part): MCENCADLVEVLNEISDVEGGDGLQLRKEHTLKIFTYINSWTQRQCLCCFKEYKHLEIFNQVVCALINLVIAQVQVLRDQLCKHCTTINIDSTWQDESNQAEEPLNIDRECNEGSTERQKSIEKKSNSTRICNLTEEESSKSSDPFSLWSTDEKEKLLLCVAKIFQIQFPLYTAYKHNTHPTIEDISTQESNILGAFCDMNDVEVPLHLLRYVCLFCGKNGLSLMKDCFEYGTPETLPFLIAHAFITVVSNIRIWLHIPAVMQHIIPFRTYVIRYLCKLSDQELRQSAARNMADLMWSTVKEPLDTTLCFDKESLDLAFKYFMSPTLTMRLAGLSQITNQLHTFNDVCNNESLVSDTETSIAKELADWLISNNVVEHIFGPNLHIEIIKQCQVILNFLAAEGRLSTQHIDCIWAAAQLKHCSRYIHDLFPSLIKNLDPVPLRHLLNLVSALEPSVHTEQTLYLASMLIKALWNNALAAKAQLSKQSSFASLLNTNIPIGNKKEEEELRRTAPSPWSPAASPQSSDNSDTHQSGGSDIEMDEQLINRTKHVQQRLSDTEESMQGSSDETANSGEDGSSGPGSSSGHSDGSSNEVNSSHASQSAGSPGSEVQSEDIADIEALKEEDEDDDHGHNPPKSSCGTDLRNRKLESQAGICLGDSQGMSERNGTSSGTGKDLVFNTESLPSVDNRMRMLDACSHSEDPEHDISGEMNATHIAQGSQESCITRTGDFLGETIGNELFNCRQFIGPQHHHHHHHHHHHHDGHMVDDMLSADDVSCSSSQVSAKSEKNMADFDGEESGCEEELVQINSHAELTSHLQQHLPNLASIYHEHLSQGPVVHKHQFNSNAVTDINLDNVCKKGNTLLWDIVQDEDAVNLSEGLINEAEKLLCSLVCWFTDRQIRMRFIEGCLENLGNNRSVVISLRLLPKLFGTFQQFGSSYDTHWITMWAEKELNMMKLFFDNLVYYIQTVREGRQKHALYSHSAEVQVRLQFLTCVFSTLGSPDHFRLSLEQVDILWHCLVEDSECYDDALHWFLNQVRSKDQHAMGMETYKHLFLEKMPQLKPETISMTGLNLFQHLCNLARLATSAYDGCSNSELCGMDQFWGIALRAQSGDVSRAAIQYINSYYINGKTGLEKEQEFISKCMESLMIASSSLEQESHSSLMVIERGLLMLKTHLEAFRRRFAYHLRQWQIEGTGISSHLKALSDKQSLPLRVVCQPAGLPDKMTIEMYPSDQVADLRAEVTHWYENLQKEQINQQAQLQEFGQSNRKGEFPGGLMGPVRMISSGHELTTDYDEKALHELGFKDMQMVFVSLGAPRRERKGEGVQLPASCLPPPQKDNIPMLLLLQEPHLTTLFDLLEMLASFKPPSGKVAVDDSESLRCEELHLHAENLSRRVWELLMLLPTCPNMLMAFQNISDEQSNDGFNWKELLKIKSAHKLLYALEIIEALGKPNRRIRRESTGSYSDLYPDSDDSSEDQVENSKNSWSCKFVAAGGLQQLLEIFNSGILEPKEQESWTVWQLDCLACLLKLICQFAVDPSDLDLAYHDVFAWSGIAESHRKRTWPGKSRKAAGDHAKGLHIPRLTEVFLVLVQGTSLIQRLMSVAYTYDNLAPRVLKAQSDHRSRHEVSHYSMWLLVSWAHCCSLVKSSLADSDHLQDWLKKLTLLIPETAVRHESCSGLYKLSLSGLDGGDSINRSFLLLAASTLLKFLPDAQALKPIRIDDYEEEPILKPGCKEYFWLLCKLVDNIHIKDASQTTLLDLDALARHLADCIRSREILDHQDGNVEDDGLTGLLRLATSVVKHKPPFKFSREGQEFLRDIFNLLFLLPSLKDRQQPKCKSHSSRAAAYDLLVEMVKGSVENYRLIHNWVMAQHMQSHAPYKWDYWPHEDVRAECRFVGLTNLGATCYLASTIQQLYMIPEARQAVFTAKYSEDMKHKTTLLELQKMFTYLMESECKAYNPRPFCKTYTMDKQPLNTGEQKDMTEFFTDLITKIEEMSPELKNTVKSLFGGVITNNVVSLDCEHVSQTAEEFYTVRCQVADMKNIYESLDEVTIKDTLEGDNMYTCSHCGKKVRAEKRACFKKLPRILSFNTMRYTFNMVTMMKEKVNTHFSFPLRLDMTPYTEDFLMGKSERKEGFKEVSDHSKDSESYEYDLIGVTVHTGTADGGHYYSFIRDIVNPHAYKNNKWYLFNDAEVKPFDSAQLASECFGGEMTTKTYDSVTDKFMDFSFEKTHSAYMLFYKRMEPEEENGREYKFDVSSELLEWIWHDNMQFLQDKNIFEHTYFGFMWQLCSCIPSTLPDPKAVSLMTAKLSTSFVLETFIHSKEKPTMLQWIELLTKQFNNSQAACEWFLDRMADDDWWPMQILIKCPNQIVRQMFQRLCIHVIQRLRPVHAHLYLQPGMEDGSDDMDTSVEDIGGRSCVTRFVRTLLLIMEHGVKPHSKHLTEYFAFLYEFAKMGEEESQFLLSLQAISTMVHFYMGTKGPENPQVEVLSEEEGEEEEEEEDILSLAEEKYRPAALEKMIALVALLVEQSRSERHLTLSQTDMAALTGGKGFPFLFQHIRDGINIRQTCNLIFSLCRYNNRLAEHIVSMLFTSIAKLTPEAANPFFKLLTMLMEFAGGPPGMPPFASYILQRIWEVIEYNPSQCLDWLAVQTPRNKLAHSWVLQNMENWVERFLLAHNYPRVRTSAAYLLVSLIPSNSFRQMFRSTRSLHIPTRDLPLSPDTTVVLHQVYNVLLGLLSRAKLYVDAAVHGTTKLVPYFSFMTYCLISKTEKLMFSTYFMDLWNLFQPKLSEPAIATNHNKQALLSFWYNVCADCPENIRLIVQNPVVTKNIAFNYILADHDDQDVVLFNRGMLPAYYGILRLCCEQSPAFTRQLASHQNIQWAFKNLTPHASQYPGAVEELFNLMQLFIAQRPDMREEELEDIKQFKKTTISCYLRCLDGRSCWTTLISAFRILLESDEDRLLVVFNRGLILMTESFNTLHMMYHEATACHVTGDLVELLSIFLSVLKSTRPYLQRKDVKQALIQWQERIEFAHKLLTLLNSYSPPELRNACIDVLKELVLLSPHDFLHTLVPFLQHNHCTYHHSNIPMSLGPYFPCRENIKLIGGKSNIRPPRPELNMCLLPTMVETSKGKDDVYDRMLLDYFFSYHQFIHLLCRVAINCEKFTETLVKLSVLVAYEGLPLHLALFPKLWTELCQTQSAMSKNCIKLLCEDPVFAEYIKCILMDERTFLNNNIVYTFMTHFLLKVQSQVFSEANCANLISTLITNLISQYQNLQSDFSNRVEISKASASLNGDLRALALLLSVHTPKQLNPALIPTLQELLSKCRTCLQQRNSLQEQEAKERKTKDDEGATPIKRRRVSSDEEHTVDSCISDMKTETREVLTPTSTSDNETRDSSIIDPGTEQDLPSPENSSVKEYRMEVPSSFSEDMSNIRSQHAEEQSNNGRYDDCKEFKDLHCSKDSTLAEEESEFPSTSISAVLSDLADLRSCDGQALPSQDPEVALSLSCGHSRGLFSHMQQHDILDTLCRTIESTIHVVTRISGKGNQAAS

Cc1ccccc1OCC(=O)N1CCN(C(=O)CCl)CC1
inactive: USP34 -0.131 | USP36 -0.102 | USP38 -0.159 | USP39 0.114 | USP4 -0.0294
